From PubChem BioAssay (EPA / NIEHS) come the findings set out here.

The nature of experiment [1]: ATG_TAL_CIS: Attagene CIS-FACTORIAL HepG2 Assay for human TAL Basal Promoter (AID 2282966; active = hit-call score of the fitted dose curve at least 0.9, where 1 is the maximum; inactive = score below 0.9;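 also: background control endpoint measuring basal TAL promoter reporter mRNA not a specific factor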). The following applies: HepG2 Attagene cis-factorial TAL promoter reporter; actives raise or lower the signal. An outline of the steps: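 Endogenous transcription-factor activity is sensed in HepG2 cells through transfected cis-promoter reporter constructs. After 24 h dosing, reporter transcripts are quantified by RT-PCR and capillary electrophoresis. Gain or loss of signal is fitted relative to DMSO.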

A short description of experiment [2]: ATG_TGFb_CIS: Attagene CIS-FACTORIAL HepG2 Assay for human Transforming Growth Factor (TGF) (AID 2282967; active = hit-call score of the fitted dose curve at least 0.9, where 1 is the maximum; inactive = score below 0.9). The following applies: HepG2 Attagene CIS TGFb reporter, mRNA transcription; actives raise or lower the signal. An outline of the steps: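 Transient MRTU transfection of HepG2 (FuGene 6). Dose 24 h. TriZol RNA, oligo(dT) RT, PCR, 6-FAM primer extension, HpaI cut, CE. Bidirectional fit, DMSO = baseline.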

Experiment [3] in a line: ATG_VDRE_CIS: Attagene CIS-FACTORIAL HepG2 Assay for human Vitamin D Receptor Element (VDRE) (AID 2282968; active = hit-call score of the fitted dose curve at least 0.9, where 1 is the maximum; inactive = score below 0.9). As to conditions: HepG2 VDRE cis-reporter transcription, actives raise or lower the signal. The procedure, abridged:
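Compounds were applied for 24 h to HepG2 cells transfected with promoter-regulated reporter units. Total RNA was reverse-transcribed, and reporter amplicons were fluorescently labelled and sized by capillary electrophoresis.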

Experiment [4] deals with Nuclear receptor subfamily 1 group I member 3 (Homo sapiens) (UniProt Q14994). The experiment can be described thus: ATG_CAR_TRANS: Attagene TRANS-FACTORIAL HepG2 Assay for human Constitutive Androstane Receptor (CAR) (AID 2282969).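 Also: activators raise reporter mRNA above DMSO so AC50 marks induction.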 As to conditions: HepG2 Attagene TRANS-FACTORIAL CAR reporter. The procedure, abridged:
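Transiently transfected HepG2, multiplex TRANS reporters (CAR-Gal4 chimera driving GAL4-UAS reporter). 24 h dosing. Readout: reporter transcript by RT-PCR + capillary electrophoresis, fluorescence intensity; positive direction vs DMSO.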

The target in experiment [5] is Steroid hormone receptor ERR1 (Homo sapiens) (UniProt P11474). The experiment can be described thus: ATG_ERRa_TRANS: Attagene TRANS-FACTORIAL HepG2 Assay for human Estrogen-Related Receptor alpha (ERRa) (AID 2282971). As to conditions: HepG2 Attagene TRANS reporter, ERRa transactivation. The procedure, abridged: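 HepG2 cells were transiently transfected with multiple GAL4-UAS reporter units, then dosed with compound for 24 h. Total RNA was reverse-transcribed, reporter cDNA PCR-amplified and fluorescently labelled, and fragments resolved by capillary electrophoresis; induction was compared with DMSO.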
Sequence of Steroid hormone receptor ERR1 (Homo sapiens) (P11474 whole entry, looked up, the tested form may be a part): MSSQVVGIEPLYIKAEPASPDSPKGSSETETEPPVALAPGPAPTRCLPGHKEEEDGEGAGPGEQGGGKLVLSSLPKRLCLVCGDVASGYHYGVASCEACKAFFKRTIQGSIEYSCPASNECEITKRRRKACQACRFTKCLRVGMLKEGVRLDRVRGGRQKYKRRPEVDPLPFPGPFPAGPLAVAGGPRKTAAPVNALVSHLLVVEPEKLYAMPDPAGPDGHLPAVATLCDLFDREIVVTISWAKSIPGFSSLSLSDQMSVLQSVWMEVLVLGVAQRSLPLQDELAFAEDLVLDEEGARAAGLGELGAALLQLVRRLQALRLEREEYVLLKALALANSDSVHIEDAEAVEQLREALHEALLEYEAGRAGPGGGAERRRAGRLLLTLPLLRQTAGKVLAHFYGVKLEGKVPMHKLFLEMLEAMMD

Experiment [6] concerns the target X-box-binding protein 1 (Homo sapiens) (UniProt P17861). The experiment can be described thus: ATG_Xbp1_CIS: Attagene CIS-FACTORIAL HepG2 Assay for human X-box Binding Protein 1 (XBP1) (AID 2282972; active = hit-call score of the fitted dose curve at least 0.9, where 1 is the maximum; inactive = score below 0.9). As to conditions: HepG2 XBP1 cis-element reporter, Attagene multiplex; actives raise or lower the signal. The procedure, abridged: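 Human hepatoma HepG2, cis-element reporter system, 24 h treatment; mRNA quantified by RT-PCR/CE fluorescence; fit relative to DMSO.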

A short description of experiment [7]: ATG_GAL4_TRANS: Attagene TRANS-FACTORIAL HepG2 Assay for GAL4 (Internal Marker) (AID 2282976). The following applies: HepG2 Attagene TRANS GAL4 internal marker reporter. An outline of the steps: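 Fluorescence from capillary electrophoresis of labelled RT-PCR products quantifies reporter mRNA induction after 24 h dosing of HepG2 cells carrying transfected GAL4-UAS reporter transcription units. Vehicle DMSO serves as baseline.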

Experiment [8] concerns the target Bile acid receptor (Homo sapiens) (UniProt Q96RI1). The experiment can be described thus: ATG_FXR_TRANS: Attagene TRANS-FACTORIAL HepG2 Assay for Farnesoid X Receptor (FXR) (AID 2282979).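 Also: hits raise reporter mRNA above DMSO so AC50 marks FXR activation.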 The following applies: HepG2 Attagene TRANS FXR-GAL4 reporter transcription. The procedure, abridged: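 Chimeric FXR-GAL4 activity in transiently transfected human HepG2 liver cells is scored as induction of reporter mRNA after 24 h of dosing. Detection uses RT-PCR with fluorescent labelling and capillary electrophoresis, with DMSO serving as baseline.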

For experiment [9], the target named is Oxysterols receptor LXR-beta (Homo sapiens) (UniProt P55055). The experiment can be described thus: ATG_LXRb_TRANS: Attagene TRANS-FACTORIAL HepG2 Assay for human Liver X Receptor beta (LXRb) (AID 2282981). As to conditions: HepG2 Attagene TRANS GAL4-LXRb reporter, mRNA. The procedure, abridged:
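Multiplexed reporter assay, HepG2, 24 h dosing. Fluorescence of labelled RT-PCR products after capillary electrophoresis gives transcript level; positive fitting direction relative to DMSO.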

Experiment [10] concerns the target Hepatocyte nuclear factor 4-alpha (Homo sapiens) (UniProt P41235). The experiment can be described thus: ATG_HNF4a_TRANS: Attagene TRANS-FACTORIAL HepG2 Assay for human Hepatocyte Nuclear Factor 4 alpha (HNF4a) (AID 2282982). As to conditions: HepG2 HNF4a transactivation reporter, mRNA readout. An outline of the steps:
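Endpoint reflects transcriptional activation of a GAL4-UAS reporter by an HNF4a-GAL4 chimera in transfected HepG2 cells, 24 h post-dosing. Fluorescence from RT-PCR products separated by capillary electrophoresis; DMSO baseline.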

Experiment [11] in a line: ATG_M_06_TRANS: Attagene TRANS-FACTORIAL HepG2 Assay for M06 Transcription Factor (Internal Marker) (AID 2282983). As to conditions: HepG2 Attagene TRANS M06 internal marker reporter. The procedure, abridged: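 Human liver HepG2 cells bearing transiently transfected chimeric NR-GAL4 reporter units were treated with chemicals for 24 h. Total RNA was reverse-transcribed, reporter sequences amplified and labelled, then quantified by capillary electrophoresis. Activity was fitted upward relative to DMSO.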

The target in experiment [12] is Nuclear receptor subfamily 4 group A member 2 (Homo sapiens) (UniProt P43354). The experiment can be described thus: ATG_NURR1_TRANS: Attagene TRANS-FACTORIAL HepG2 Assay for human Nuclear Receptor Related Protein 1 (NURR1) (AID 2282985). The following applies: HepG2 Attagene TRANS reporter, mRNA readout. An outline of the steps:
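Endpoint: reporter mRNA increase relative to DMSO. HepG2 cells transfected with reporter units, treated 24 h; RNA processed by RT-PCR, labelling, HpaI digestion and capillary electrophoresis.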

For experiment [13], the target named is Transcriptional activator Myb (Homo sapiens) (UniProt P10242). The experiment can be described thus: ATG_Myb_CIS: Attagene CIS-FACTORIAL HepG2 Assay for human Myeloblastosis (Myb) Proto-Oncogene Transcription Factor (AID 2282986; active = hit-call score of the fitted dose curve at least 0.9, where 1 is the maximum; inactive = score below 0.9). As to conditions: HepG2 Attagene CIS-FACTORIAL Myb reporter transcription; actives raise or lower the signal. An outline of the steps:
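After 24 h of compound dosing, total RNA from transfected HepG2 cells is reverse-transcribed and the reporter sequences amplified, labeled and separated by capillary electrophoresis. Values come from bidirectional fitting against DMSO.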

Experiment [14] addresses Nuclear respiratory factor 1 (Homo sapiens) (UniProt Q16656). The experiment can be described thus: ATG_NRF1_CIS: Attagene CIS-FACTORIAL HepG2 Assay for human Nuclear Respiratory Factor 1 (NRF1) Orphan Gene (AID 2282987; active = hit-call score of the fitted dose curve at least 0.9, where 1 is the maximum; inactive = score below 0.9). As to conditions: HepG2 NRF1 cis-element reporter, Attagene multiplex; actives raise or lower the signal. The procedure, abridged: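 Measured: fluorescent reporter-specific RT-PCR products from transfected HepG2 cells, separated by capillary electrophoresis. Exposure lasted 24 h. Analysis used bidirectional curve fitting with DMSO as negative control.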

Experiment [15] addresses Estrogen receptor (Homo sapiens) (UniProt P03372). The experiment can be described thus: ATG_ERa_TRANS: Attagene TRANS-FACTORIAL HepG2 Assay for human Estrogen Receptor alpha (ERa) (AID 2282970). The following applies: HepG2 Attagene TRANS ERa GAL4 reporter, mRNA. The procedure, abridged: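 Transfected HepG2 cells carrying GAL4-UAS-driven reporter units were dosed for 24 hours. Total RNA was reverse-transcribed, reporter sequences PCR-amplified, FAM-labelled, HpaI-digested and resolved by capillary electrophoresis. Increases over DMSO control defined activity.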

Experiment [16] concerns the target Estrogen-related receptor gamma (Homo sapiens) (UniProt P62508). The experiment can be described thus: ATG_ERRg_TRANS: Attagene TRANS-FACTORIAL HepG2 Assay for human Estrogen-Related Receptor gamma (ERRg) (AID 2282977).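 Also: hits increase reporter signal over DMSO so potencies reflect activators.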 As to conditions: HepG2 Attagene TRANS reporter, ERRg transactivation. An outline of the steps:
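Induction of reporter transcripts through a chimeric NR-Gal4 protein is quantified in transfected human HepG2 liver cells after 24 h chemical exposure, using RT-PCR with capillary electrophoresis detection and DMSO as baseline.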

The target of experiment [17] is Glucocorticoid receptor (Homo sapiens) (UniProt P04150). The experiment can be described thus: ATG_GR_TRANS: Attagene TRANS-FACTORIAL HepG2 Assay for human Glucocorticoid Receptor (GR) (AID 2282978).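 Also: activators score as hits since higher reporter transcript over DMSO is fitted.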 The following applies: HepG2 Attagene TRANS GR reporter, mRNA transcription. An outline of the steps: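 After 24 h incubation with test chemical, transfected HepG2 cells were lysed for RNA; reporter cDNA was amplified, FAM-labelled, HpaI-digested and sized on a capillary analyser. Signal gain relative to DMSO was scored.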

The nature of experiment [18]: ATG_M_32_TRANS: Attagene TRANS-FACTORIAL HepG2 Assay for M32 Transcription Factor (Internal Marker) (AID 2282984).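 Also: transcript level of a background control reporter unit measured by RT-PCR and capillary electrophoresis.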 The following applies: HepG2 Attagene TRANS M32 internal marker reporter. An outline of the steps: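 Internal-marker readout from a multiplexed transcription reporter panel. HepG2 cells were transfected with GAL4-UAS reporter units, treated 24 hours, and reporter transcript levels determined by fluorescence after RT-PCR and capillary separation.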

Experiment [19] concerns the target Oxysterols receptor LXR-alpha (Homo sapiens) (UniProt Q13133). The experiment can be described thus: ATG_LXRa_TRANS: Attagene TRANS-FACTORIAL HepG2 Assay for human Liver X Receptor alpha (LXRa) (AID 2282980). The following applies: HepG2 Attagene TRANS reporter, LXRa transactivation. The procedure, abridged:
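Transient HepG2 transfectants, 24 h dosing, RT-PCR/CE mRNA reporter quantitation; gain-of-signal vs DMSO.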

Usually AC50 stands for the midpoint of the concentration-response curve, whichever way the signal moves.

Results filed as inconclusive are left out. The source made the active and inactive calls. The calls were made as follows, unless noted: active = hit-call score of the fitted dose curve at least 0.9, where 1 is the maximum; inconclusive = response in the unintended direction; inactive = score below 0.9.

Sequence of Transcriptional activator Myb (Homo sapiens) (P10242 whole entry, looked up): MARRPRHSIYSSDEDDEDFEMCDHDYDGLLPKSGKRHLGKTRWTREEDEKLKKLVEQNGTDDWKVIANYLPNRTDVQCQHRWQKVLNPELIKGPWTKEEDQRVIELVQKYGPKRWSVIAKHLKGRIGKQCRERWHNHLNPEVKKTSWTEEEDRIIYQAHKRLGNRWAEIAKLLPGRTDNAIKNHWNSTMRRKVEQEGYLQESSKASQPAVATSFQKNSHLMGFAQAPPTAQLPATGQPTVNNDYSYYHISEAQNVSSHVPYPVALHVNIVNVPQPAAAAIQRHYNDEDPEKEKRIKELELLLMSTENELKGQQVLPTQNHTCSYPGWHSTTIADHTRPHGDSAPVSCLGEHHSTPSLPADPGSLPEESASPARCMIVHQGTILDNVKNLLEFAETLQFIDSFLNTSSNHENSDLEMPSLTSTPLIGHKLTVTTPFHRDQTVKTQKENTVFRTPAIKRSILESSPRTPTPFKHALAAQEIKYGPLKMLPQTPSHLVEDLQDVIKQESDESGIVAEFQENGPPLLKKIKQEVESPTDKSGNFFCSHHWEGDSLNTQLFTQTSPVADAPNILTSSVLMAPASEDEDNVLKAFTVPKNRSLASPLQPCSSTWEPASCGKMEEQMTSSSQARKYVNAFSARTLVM
Sequence of Hepatocyte nuclear factor 4-alpha (Homo sapiens) (P41235 whole entry, looked up, the tested form may be a part): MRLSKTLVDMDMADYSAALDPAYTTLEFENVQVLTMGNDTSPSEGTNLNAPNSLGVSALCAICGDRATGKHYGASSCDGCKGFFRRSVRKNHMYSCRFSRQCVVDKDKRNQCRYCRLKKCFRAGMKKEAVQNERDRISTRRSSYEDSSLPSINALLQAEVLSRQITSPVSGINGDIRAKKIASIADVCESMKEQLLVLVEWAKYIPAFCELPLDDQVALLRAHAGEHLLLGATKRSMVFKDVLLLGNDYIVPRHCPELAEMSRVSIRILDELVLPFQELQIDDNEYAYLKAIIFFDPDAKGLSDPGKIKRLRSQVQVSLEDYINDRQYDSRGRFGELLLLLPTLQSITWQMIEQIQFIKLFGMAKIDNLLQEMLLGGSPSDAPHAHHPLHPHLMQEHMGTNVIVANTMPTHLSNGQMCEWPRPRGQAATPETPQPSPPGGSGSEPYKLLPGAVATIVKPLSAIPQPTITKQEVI
Sequence of X-box-binding protein 1 (Homo sapiens) (P17861 whole entry, looked up): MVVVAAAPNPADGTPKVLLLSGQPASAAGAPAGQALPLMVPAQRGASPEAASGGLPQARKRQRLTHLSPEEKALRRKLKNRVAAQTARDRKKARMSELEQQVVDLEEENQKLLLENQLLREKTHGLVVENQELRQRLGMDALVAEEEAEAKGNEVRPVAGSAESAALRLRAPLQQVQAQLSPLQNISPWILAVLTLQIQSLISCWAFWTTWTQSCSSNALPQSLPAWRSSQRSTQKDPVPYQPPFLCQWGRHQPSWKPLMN
Sequence of Nuclear receptor subfamily 1 group I member 3 (Homo sapiens) (Q14994 whole entry, looked up, the tested form may be a part): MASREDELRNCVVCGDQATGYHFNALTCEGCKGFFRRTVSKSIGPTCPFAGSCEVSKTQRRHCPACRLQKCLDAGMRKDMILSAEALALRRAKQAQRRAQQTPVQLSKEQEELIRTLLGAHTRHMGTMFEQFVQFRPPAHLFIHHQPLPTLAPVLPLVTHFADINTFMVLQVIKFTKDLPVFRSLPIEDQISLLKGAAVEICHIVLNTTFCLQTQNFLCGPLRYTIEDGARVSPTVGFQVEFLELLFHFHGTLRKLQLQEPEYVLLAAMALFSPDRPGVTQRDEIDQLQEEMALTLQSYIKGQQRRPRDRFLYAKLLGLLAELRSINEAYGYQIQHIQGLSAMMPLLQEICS
Sequence of Nuclear respiratory factor 1 (Homo sapiens) (Q16656 whole entry, looked up): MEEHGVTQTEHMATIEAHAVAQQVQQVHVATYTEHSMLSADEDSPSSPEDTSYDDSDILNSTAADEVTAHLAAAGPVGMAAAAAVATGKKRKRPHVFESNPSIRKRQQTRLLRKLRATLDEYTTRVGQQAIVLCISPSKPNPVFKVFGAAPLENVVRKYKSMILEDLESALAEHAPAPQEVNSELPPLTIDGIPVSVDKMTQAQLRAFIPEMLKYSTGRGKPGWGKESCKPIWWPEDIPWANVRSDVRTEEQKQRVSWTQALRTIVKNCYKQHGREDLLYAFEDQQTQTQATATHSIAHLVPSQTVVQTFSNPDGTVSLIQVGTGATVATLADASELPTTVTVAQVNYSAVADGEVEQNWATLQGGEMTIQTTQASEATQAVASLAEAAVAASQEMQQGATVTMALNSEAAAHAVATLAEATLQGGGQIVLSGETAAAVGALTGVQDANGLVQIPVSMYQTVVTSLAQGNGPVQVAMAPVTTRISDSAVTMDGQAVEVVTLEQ
Sequence of Oxysterols receptor LXR-beta (Homo sapiens) (P55055 whole entry, looked up, the tested form may be a part): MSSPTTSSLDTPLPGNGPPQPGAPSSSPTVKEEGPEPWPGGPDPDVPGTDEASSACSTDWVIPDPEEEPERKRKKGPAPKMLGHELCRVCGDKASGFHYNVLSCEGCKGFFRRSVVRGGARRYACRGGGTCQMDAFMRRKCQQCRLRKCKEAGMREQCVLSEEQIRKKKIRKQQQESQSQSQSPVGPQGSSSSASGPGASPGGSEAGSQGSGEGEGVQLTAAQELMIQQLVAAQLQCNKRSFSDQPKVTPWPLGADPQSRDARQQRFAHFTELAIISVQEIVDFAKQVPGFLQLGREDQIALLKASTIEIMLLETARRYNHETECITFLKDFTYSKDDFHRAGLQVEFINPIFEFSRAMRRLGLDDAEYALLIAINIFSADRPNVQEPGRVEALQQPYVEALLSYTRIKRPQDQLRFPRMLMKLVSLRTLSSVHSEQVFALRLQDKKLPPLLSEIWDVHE
Sequence of Nuclear receptor subfamily 4 group A member 2 (Homo sapiens) (P43354 whole entry, looked up): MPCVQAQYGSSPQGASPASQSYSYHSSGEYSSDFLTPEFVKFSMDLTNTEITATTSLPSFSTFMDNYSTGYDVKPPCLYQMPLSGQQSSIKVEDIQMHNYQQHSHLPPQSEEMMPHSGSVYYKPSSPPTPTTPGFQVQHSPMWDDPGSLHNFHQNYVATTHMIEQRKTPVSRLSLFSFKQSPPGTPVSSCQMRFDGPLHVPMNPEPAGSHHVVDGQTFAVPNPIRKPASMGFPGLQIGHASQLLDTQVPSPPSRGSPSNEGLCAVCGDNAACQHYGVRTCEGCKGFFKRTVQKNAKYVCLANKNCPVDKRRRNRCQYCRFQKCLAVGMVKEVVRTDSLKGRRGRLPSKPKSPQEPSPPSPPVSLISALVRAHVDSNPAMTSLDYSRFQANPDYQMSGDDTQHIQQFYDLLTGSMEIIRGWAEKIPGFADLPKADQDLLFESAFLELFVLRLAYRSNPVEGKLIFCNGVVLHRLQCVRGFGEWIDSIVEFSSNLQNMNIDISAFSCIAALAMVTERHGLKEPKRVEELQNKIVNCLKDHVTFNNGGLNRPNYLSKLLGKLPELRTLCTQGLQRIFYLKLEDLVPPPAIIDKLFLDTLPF
Sequence of Estrogen receptor (Homo sapiens) (P03372 whole entry, looked up, the tested form may be a part): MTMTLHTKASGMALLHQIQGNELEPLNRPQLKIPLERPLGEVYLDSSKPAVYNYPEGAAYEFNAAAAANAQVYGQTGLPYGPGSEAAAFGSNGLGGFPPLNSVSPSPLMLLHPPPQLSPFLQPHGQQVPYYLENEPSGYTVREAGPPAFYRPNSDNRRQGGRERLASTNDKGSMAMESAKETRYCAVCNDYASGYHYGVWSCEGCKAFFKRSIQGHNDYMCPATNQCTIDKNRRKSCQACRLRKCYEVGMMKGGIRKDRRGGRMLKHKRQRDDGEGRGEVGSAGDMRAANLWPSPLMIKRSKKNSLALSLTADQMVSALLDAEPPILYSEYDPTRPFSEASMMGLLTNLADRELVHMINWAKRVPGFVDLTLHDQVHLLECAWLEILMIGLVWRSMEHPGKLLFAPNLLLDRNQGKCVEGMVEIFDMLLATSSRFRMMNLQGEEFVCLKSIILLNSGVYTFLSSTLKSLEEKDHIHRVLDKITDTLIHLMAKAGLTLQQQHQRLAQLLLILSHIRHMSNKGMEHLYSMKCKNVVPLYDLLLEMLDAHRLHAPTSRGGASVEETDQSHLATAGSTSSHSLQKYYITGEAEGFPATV
Sequence of Estrogen-related receptor gamma (Homo sapiens) (P62508 whole entry, looked up, the tested form may be a part): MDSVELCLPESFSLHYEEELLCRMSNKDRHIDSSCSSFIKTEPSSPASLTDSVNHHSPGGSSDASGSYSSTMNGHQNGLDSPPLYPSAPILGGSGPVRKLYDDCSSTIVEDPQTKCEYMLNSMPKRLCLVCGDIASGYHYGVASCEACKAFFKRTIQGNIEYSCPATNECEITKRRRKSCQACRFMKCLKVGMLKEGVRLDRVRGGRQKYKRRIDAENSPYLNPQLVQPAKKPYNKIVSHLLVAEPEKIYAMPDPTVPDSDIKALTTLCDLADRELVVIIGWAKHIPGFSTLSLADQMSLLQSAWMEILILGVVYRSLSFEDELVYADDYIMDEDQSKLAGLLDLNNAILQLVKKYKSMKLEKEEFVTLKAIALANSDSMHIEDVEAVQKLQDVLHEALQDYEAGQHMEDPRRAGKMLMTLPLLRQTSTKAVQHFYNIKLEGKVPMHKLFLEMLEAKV

Take `NC(=O)N=NC(N)=O`: the compound was called inactive in experiment [1], in experiment [2], in experiment [3], in experiment [4], in experiment [5] and in experiment [6]. In addition, the compound was classed as inactive in [7], in [8], in [9], in [10], in experiment [11] and in experiment [12]. Moreover, the result in [13] and in experiment [14] was inactive.

With `CC(=O)C=CC1C(C)=CCC(C)C1(C)C` (stereo not drawn), the compound was called inactive in [1], in [2], in [3], in experiment [4], in experiment [15] and in experiment [6]. In addition, the result in experiment [7], in [16], in experiment [17], in [10], in [11] and in experiment [18] was inactive. Besides, the compound was classed as inactive in experiment [12], in experiment [13] and in experiment [14].

In the case of `COc1ccc(C(Cl)=C(c2ccc(OC)cc2)c2ccc(OC)cc2)cc1`, the result in experiment [1], in [2], in experiment [4], in experiment [5], in experiment [6] and in experiment [19] was inactive. Further, the compound was called inactive in [9], in [10], in experiment [11], in [18], in [12] and in [13]. Besides, the compound was classed as inactive in experiment [14]. Further, the AC50 in experiment [3] was 4.46 µM (active).

As for `O=C1CCCCCN1SSN1CCCCCC1=O`, the result in [1], in experiment [2], in [3], in experiment [4], in [15] and in experiment [7] was inactive. The compound was called inactive in experiment [16], in [8], in [9], in experiment [10], in experiment [11] and in [18]. Also, the call in experiment [13] and in experiment [14] was inactive. Also, the AC50 in experiment [6] was 187 µM (active).
